PubChem BioAssay (NCATS)
Records with an inconclusive call do not appear. Active and inactive are the calls of the source. Unless noted, calls come from the whole dose curve; as a rule, active = well fitted curve in the direction sought with a large enough effect; inconclusive = small, poorly fitted or top-dose-only effect, or another doubt; inactive = no such curve, though single readings can be large; an effect the other way counts as inactive or inconclusive.

What was measured:
[1] = biological target: Ubiquitin carboxyl-terminal hydrolase 2 (Homo sapiens) (UniProt O75604); assay: qHTS Validation Assay for Inhibitors of Ubiquitin-specific Protease USP2a Using CHOP2 as the Reporter (AID 463106)
How it was run: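 Fluorescence read-out at Ex 485nm/Em 531nm after 60min RT, following addition of 25nM Ub-CHOP2 plus 25nM reporter substrate to USP2 core (10nM) pretreated 30min with compound. Data normalized to NEM full inhibition; concentration-response curves fitted.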

[2] = biological target: DNA polymerase III PolC-type (Bacillus subtilis (strain 168)) (UniProt P13267); assay: qHTS Validation Assay for the Inhibitors of DNA Replication in Gram-Positive Bacteria (AID 485295);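 note: reconstituted holoenzyme with PolC plus beta clamp SSB and primase; PicoGreen fluorescence of double-stranded DNA made on primed circular M13 template; series mostly up to about 57 µM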
Sequence of DNA polymerase III PolC-type (Bacillus subtilis (strain 168)) (P13267 whole entry, looked up): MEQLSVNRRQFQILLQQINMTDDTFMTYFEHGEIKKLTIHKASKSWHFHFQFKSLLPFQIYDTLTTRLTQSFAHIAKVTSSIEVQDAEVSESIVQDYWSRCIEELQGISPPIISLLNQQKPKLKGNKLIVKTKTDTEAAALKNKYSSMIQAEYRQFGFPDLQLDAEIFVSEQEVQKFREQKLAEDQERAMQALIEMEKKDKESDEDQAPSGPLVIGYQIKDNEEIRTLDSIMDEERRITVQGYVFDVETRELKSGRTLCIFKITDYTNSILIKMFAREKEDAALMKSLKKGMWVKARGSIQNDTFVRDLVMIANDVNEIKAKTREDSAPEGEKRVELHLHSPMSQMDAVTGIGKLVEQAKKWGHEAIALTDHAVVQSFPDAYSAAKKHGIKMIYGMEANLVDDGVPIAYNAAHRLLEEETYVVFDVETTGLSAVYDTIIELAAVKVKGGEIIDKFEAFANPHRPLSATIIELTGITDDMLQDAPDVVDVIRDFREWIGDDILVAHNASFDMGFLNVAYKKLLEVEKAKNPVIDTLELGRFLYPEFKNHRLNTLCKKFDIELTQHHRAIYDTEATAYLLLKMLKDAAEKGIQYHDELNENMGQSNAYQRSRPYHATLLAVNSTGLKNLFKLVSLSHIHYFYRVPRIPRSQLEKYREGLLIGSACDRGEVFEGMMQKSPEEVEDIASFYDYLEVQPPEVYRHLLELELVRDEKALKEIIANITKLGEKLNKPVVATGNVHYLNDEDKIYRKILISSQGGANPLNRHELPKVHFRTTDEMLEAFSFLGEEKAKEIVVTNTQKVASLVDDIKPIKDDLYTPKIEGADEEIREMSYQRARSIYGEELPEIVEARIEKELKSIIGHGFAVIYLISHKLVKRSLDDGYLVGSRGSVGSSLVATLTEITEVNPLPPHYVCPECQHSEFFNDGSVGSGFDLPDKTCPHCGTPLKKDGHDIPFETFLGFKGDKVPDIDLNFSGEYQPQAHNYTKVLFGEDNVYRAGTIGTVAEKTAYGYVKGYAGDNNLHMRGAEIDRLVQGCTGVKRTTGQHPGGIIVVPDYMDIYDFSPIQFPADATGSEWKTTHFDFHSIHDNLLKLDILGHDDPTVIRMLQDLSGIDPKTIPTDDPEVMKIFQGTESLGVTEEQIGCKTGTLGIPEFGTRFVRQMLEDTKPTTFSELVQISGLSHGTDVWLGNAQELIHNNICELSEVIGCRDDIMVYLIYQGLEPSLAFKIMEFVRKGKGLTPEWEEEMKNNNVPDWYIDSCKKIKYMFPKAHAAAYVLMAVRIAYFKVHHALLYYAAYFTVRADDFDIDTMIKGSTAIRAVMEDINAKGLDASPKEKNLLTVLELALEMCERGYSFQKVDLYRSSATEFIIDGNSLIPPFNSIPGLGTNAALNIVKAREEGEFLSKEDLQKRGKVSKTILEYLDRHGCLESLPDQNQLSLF
How it was run: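 Inhibition of DNA synthesis by the reconstituted PolC holoenzyme, monitored through PicoGreen staining of dsDNA formed from ssM13Gori, dNTPs and NTPs, with compound preincubation and room-temperature reaction.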

[3] = biological target: Tumor susceptibility gene 101 protein (Homo sapiens) (UniProt Q99816); assay: qHTS Validation Assay for Iinhibitors of HIV-1 Budding by Blocking the Interaction of PTAP/TSG101 (AID 485342; calls by dose curve)
Sequence of Tumor susceptibility gene 101 protein (Homo sapiens) (Q99816 whole entry, looked up, the tested form may be a part): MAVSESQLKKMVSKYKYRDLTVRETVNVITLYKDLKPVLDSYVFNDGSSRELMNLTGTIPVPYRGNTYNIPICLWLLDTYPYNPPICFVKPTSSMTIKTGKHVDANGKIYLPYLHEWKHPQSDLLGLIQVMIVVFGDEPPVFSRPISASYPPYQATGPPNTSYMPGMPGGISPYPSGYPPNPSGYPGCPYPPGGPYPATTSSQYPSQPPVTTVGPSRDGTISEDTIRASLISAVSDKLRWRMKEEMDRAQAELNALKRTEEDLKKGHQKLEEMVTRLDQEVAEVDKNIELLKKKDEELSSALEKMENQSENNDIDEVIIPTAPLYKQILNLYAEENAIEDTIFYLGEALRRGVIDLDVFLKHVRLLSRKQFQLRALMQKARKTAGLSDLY
How it was run: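 Compound wells held the Tsg101 binding domain (10 uM) and a FITC-conjugated PTAP peptide (50 nM) in buffer at pH 7.5 containing 0.15 M NaCl and 0.01% Tween 20; polarization was recorded after 20 min, r.t.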

[4] = biological target: Beta-2 adrenergic receptor (Homo sapiens) (UniProt P07550); assay: qHTS validation assay of beta-arrestin-biased ligands of beta2-adrenergic receptor (AID 485366)
How it was run: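 Agonist activity is measured as luciferase luminescence downstream of beta-arrestin recruitment to recombinant beta2-AR in Tango cells. Exposure lasts 18 hr at 37 degrees C, and curves are categorized by r2, response size and activity.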

[5] = biological target: ATP-dependent 6-phosphofructokinase (Trypanosoma brucei brucei) (UniProt O15648); assay: qHTS Validation Assay to Find Inhibitors of T. brucei phosphofructokinase (AID 485368); note: potency is the fitted concentration of half-maximal effect
Sequence of ATP-dependent 6-phosphofructokinase (Trypanosoma brucei brucei) (O15648 whole entry, looked up): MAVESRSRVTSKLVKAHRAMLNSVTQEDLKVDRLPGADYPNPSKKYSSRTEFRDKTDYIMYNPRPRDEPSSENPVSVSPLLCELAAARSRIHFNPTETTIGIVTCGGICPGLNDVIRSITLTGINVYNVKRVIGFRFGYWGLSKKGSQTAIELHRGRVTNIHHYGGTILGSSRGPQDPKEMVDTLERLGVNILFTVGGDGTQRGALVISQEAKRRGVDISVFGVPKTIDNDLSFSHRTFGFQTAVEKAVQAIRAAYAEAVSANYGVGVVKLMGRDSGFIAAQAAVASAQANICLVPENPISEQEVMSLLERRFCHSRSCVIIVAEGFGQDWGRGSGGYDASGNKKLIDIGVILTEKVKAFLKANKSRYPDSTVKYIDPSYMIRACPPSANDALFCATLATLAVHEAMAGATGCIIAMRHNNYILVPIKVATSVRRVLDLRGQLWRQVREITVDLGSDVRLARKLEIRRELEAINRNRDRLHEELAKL
How it was run: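 Inhibition derived from concentration-response curves of luminescence, ranked by r2, response size and curve class; the underlying reaction used 1.25 nM PFK, 0.1 mM ATP and 0.5 mM F6P, 45 min, room temperature.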

[6] = Quantitative high throughput screen for delayed death inhibitors of the malarial parasite plastid, 48 hour incubation (AID 488752); note: nearly all actives have a fitted effect of over 65% in size
How it was run: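 First, compound was pinned into RPMI 1640 medium containing 0.5% Albumax. Next, reporter-parasite-infected erythrocytes were added to 2% hematocrit and 0.1% parasitemia. After 48 h at 37 C under 5% CO2, luciferase detection reagent was added and luminescence read.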

[7] = biological target: Thioredoxin reductase 1, cytoplasmic (Rattus norvegicus) (UniProt O89049); assay: qHTS Assay for Substrates of Mammalian Selenoprotein Thioredoxin Reductase 1 (TrxR1) (AID 488772);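 note: series mostly up to about 57 µM; a drop in NADPH fluorescence below the no-compound background marks a TrxR1 substrate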
Sequence of Thioredoxin reductase 1, cytoplasmic (Rattus norvegicus) (O89049 whole entry, looked up): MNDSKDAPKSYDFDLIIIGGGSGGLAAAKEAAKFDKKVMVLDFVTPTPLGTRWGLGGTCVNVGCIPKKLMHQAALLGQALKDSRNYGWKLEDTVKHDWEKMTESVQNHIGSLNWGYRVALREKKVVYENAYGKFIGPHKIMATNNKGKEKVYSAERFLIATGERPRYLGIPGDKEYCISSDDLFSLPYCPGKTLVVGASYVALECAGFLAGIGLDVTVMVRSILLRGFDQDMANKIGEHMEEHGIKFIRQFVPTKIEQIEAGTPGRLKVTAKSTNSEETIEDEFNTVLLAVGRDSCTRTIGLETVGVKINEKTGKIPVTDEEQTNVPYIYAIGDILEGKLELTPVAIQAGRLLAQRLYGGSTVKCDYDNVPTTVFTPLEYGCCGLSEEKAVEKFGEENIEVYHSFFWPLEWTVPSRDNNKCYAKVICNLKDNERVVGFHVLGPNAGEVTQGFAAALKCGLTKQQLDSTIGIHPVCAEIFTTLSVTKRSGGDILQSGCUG
How it was run: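 In this dual-purpose format, potential substrates are identified from the first fluorescence read after selenite addition, not from the 8-minute delta. Rat enzyme is preincubated with NADPH and then with compound at ~22 deg C.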

[8] = biological target: Flap endonuclease 1 (Homo sapiens) (UniProt P39748); assay: qHTS Validation Assay for the Inhibitors of Human Flap endonuclease 1 (FEN1) (AID 488816)
How it was run: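 Enzyme reagent 10 nM; cpds pinned; 15 min RT preinc.; substrate 50 nM final; reads t=0 and 15 min; no-enzyme buffer wells as neg. control; normalized data, 4-parameter Hill fit.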

[9] = biological target: M-phase phosphoprotein 8 (Homo sapiens) (UniProt Q99549); assay: qHTS Validation Assay for Inhibitors for MPP8 Chromodomain Interactions with Methylated Histone Tails (AID 488949);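 note: 50 nM MPP8 with 50 nM peptide preformed then compounds added for 30 min; AlphaScreen signal from MPP8 chromodomain bound to biotinylated H3K9me3 peptide; top concentration of the series differs between compounds; nearly all actives have a fitted effect of over 55% in size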
How it was run: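 Chemiluminescent proximity assay: histidine-tag capture via nickel acceptor beads, biotin peptide via streptavidin donor beads. Protein and peptide each at 50 nM, pH 7.4, with 30 min incubations at room temperature for complex formation, compound exposure and bead binding.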

[10] = biological target: Chromobox protein homolog 1 (Homo sapiens) (UniProt P83916); assay: qHTS Validation Assay for Inhibitors of HP1-beta Chromodomain Interactions with Methylated Histone Tails (AID 488953); note: nearly all actives have a fitted effect of over 50% in size; note: potency is the fitted concentration of half-maximal effect
How it was run: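 Disruption of preformed HP1-beta:H3K9me3 peptide complexes (both 50 nM, PBS pH 7.4 with 0.01% Tween-20) is measured by AlphaScreen after 30 min compound exposure at room temperature, using streptavidin donor and nickel chelate acceptor beads at 10 ug/mL final.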

[11] = biological target: Methanococcus maripaludis chaperonin (MmCpn) (UniProt Q6LX38); assay: High-Throughput Screening for Modulators of Cytosolic Chaperonin Activity: MmCpn Primary Screen (AID 488978)
Sequence of Methanococcus maripaludis chaperonin (MmCpn) (Q6LX38 1-543): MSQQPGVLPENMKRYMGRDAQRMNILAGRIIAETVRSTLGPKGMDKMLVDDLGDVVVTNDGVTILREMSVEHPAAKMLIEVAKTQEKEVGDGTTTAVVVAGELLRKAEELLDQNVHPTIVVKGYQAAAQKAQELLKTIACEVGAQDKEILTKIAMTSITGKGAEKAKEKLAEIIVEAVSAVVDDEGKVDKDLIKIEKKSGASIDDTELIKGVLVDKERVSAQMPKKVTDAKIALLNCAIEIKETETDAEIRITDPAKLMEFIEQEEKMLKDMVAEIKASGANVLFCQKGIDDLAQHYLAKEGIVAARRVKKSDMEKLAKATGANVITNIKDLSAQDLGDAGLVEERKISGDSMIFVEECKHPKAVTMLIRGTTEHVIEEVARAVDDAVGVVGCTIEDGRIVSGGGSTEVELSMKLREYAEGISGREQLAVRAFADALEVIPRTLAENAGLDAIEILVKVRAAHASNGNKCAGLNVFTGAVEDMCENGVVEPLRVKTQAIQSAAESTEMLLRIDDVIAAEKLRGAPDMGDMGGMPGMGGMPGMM
How it was run: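 HTRF readout (320 nm excitation, 590/665 nm emission) of ADP generated by 50 nM MmCpn hydrolysing 30 uM ATP during 10 min at 37C; compound preincubated 5 min RT.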

[12] = biological target: Transient receptor potential cation channel subfamily V member 1 (Homo sapiens) (UniProt Q8NER1); assay: HTS Assay for Compounds that Act as Enhancers of the Vanilloid Receptor 1 (AID 488979)
Sequence of Transient receptor potential cation channel subfamily V member 1 (Homo sapiens) (Q8NER1 whole entry, looked up): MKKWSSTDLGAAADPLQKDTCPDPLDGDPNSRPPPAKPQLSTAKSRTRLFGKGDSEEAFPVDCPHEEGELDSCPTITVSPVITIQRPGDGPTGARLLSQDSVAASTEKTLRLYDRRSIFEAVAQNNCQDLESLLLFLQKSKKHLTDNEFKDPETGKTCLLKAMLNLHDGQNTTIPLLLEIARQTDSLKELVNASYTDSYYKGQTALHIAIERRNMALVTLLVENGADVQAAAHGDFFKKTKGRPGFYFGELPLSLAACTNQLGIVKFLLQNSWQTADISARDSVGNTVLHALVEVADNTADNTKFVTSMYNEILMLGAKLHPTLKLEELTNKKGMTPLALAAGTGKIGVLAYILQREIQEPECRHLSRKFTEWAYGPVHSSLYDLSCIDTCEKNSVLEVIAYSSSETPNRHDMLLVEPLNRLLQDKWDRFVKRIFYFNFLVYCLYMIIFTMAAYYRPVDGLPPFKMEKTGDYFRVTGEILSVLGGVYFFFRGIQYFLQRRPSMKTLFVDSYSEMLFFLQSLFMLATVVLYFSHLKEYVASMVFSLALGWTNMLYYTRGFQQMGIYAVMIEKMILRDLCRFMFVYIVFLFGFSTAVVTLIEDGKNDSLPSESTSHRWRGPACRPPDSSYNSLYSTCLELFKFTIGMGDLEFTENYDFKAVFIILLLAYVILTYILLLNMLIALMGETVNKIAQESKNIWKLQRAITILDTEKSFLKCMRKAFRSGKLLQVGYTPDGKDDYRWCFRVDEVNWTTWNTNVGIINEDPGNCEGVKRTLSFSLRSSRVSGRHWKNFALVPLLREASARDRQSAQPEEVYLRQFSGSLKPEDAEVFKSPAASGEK
How it was run: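 TRPV1 cells loaded with Fluo-8 calcium dye; compound added and Ca2+ signal (ex 480/em 520 nm) followed 3 min, then capsaicin at EC20 added and read 2 more min to detect enhancement.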

[13] = biological target: D(1A) dopamine receptor (Homo sapiens) (UniProt P21728); assay: HTS Assay for Allosteric Agonists of the Human D1 Dopamine Receptor: Primary Screen for Agonists (AID 488981); note: potency is the fitted concentration of half-maximal effect
How it was run: (§1)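 Tetracycline-induced HEK293 Trex D1 cells with forced coupling to calcium, loaded with no-wash calcium dye; kinetic fluorescence read 180 s after compound addition for agonism, then a further 180 s after an EC20 dopamine challenge for potentiation.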

[14] = biological target: D(1A) dopamine receptor (Homo sapiens) (UniProt P21728); assay: HTS Assay for Allosteric Agonists of the Human D1 Dopamine Receptor: Primary Screen for Potentiators (AID 488982)
How it was run: as §1

[15] = biological target: D(1A) dopamine receptor (Homo sapiens) (UniProt P21728); assay: HTS Assay for Allosteric Agonists of the Human D1 Dopamine Receptor: Primary Screen for Antagonists (AID 488983);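 note: calcium flux response to an EC80 dopamine challenge measured with no-wash dye; nearly all actives have a fitted effect of over 65% in size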
How it was run: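 Kinetic fluorescence at 1 cycle/sec tracked intracellular calcium in force-coupled, tetracycline-inducible HEK293 T-REx D1 cells. Loss of response to an EC80 dopamine dose, given 180 s after compound, marked antagonists.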

[16] = Quantitative high throughput screen for delayed death inhibitors of the malarial parasite plastid, 96 hour incubation (AID 488745);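 note: luciferase-expressing P. falciparum in erythrocytes at 2% hematocrit and 0.1% parasitemia; series mostly up to about 29 µM; nearly all actives have a fitted effect of over 70% in size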
How it was run: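 Readout is firefly luciferase luminescence from an integrated reporter in P. falciparum; lower signal marks inhibited growth. Cultures at 2% hematocrit and 0.1% parasitemia were treated with compound across two generations (96 h, 37 C, 5% CO2).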

[17] = biological target: Thyrotropin receptor (Homo sapiens) (UniProt P16473); assay: qHTS Assay for Antagonists of the Thyroid Stimulating Hormone Receptor (AID 488980); note: series mostly up to about 58 µM
Sequence of Thyrotropin receptor (Homo sapiens) (P16473 whole entry, looked up): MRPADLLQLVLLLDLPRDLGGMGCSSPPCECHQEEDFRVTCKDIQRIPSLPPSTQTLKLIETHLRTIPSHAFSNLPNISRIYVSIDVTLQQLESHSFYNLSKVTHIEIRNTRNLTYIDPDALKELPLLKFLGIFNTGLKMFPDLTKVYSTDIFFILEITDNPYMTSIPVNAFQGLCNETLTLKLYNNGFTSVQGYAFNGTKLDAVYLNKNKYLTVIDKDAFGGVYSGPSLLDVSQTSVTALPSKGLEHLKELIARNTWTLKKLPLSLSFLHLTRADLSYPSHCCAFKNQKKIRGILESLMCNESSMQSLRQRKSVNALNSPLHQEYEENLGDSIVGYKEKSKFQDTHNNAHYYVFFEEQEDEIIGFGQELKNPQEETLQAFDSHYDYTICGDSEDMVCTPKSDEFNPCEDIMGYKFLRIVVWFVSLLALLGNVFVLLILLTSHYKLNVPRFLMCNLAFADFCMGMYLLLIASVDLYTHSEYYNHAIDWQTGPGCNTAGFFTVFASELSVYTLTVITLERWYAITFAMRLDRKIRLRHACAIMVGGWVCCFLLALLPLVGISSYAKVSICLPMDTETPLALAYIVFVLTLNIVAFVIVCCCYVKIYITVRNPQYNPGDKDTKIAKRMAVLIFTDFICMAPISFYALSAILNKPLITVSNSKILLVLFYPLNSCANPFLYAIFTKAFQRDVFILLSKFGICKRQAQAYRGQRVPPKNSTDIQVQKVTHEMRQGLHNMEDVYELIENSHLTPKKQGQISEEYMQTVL
How it was run: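 Inhibition of TSH-stimulated cAMP accumulation was quantified by homogeneous time-resolved FRET in TSHR-transfected HEK293 cells. Agonist: TSH, 4 nM final (EC80).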

[18] = biological target: Thioredoxin reductase 1, cytoplasmic (Rattus norvegicus) (UniProt O89049); assay: qHTS Assay for Inhibitors of Mammalian Selenoprotein Thioredoxin Reductase 1 (TrxR1) (AID 488773); details: Potency: inhibition;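 note: drop in NADPH fluorescence over an 8 min run after selenite addition; series mostly up to about 57 µM; nearly all actives have a fitted effect of over 40% in size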
How it was run: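 Inhibition is scored from the loss of NADPH fluorescence between first and last reads of an 8-min kinetic run. Selenite (400 uM) was the substrate, added after 15 min compound preincubation at room temperature.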

[19] = qHTS Validation Assay to Find Inhibitors of Chronic Active B-Cell Receptor Signaling (AID 485345; active = well fitted curve in the direction sought with a large enough effect in the main read-out, with a control signal flat, not every such curve was filed as active)
How it was run: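 TMD8 ABC-DLBCL cells stably carrying doxycycline-inducible IkappaBalpha–green luciferase fusion plus unfused red luciferase; compounds 46 uM to 3 nM, 4 h at 37C with doxycycline. Corrected green/red luminescence ratio normalized to 10 uM MG-132 and basal cell wells; curves fitted.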

Measured: Potency

CCCCC/C=C\CC(O)/C=C/c1cccc(CC(O)CCCCO)n1 (stereo not given)
active: [10] 0.0075 µM
not listed: [16] | [17] | [18] | [19]
inactive: all other assays above

N#C/C(=C\c1ccc(O)c(O)c1)C(=O)NCc1ccccc1
active: [5] 13.5 µM | [10] 10 µM
not listed: [6] | [9] | [13] | [18] | [19]
inactive: all other assays above

Clc1ccc(N2CCN(Cc3c[nH]c4ncccc34)CC2)cc1
not listed: [10] | [13] | [15] | [17] | [19]
inactive: all other assays above

CCCCCCCCCCCCCCCC(=O)NCC(COP(=O)([O-])OCC[N+](C)(C)C)OCC (stereo not given)
active: [13] 12.6 µM
not listed: [5] | [8] | [12] | [15] | [16]
inactive: all other assays above

COc1cc2c(CCNC(C)=O)c[nH]c2cc1Cl
not listed: [5] | [8] | [16]
inactive: all other assays above

O=C(O)[C@@H]1C[C@@H](C(=O)O)N1
not listed: [5] | [8] | [16] | [17]
inactive: all other assays above

COc1cc(SC)ccc1C(=O)N1CCC(Cc2ccccc2)CC1
not listed: [6] | [12] | [15] | [16] | [17] | [19]
inactive: all other assays above

Fc1cccc(/C=N/N=C/c2cccc(F)c2)c1
not listed: [6] | [13] | [14] | [15] | [16] | [19]
inactive: all other assays above

O=C(O)CCCC[C@@H]1CCSS1
not listed: [5] | [14] | [16]
inactive: all other assays above
